Twelve compounds from ChEMBL document CHEMBL3988442, “University of Dundee, Small-Polar-MMV Screening Library” (2021) can be followed below.

Common to all, as to design: scale not given: direction of the effect not stated beside the values
Assay [1] addresses Protein translocase subunit SecA (Escherichia coli (strain K12)) (UniProt P10408). Kind of assay: Assay to Identify E. coli SecA ATPase Inhibitors. In kind it is functional. Particulars: 30 µM.
In assay [2] the target is T1, Ubiquitin-activating enzyme e1, putative (Leishmania donovani (strain BPK282A1)) (UniProt E9BSI1).
T1 sequence (whole entry): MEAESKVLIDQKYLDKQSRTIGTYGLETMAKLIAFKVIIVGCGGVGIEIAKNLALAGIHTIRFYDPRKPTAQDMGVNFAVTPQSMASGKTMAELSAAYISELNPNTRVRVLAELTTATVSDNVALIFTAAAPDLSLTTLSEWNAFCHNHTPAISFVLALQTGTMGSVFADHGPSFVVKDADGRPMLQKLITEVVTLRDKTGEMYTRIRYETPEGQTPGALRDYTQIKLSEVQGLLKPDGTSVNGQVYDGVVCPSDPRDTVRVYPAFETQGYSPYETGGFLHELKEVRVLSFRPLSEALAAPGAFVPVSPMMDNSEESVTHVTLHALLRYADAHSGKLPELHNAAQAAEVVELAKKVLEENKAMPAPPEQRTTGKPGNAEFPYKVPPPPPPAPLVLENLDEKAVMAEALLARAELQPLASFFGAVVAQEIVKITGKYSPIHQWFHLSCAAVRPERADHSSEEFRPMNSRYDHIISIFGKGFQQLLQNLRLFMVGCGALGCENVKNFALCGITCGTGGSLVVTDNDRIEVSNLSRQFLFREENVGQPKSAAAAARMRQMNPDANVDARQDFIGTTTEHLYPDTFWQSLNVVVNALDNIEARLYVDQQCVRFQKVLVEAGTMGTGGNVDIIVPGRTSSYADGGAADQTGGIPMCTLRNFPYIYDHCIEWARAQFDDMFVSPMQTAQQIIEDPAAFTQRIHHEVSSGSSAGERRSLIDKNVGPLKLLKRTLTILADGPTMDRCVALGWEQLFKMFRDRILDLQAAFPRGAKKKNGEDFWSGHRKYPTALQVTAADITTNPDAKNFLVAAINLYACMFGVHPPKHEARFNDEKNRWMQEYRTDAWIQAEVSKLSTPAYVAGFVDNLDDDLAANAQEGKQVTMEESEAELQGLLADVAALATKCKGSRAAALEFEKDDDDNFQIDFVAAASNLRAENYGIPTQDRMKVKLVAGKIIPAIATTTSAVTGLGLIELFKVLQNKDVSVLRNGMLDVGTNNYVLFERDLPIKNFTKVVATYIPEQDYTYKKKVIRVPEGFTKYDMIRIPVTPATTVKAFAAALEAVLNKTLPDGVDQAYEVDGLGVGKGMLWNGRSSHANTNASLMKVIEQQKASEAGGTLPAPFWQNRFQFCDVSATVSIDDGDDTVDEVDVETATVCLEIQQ
The assay is described as follows: Leishmania donovani Ubiquitin Activating Enzyme (LdE1). In kind it is functional. The following applies: 30 µM.

Assay [3] concerns the target Sialic acid-binding Ig-like lectin 9 (Homo sapiens) (UniProt Q9Y336). Kind of assay: Hs-Siglec9 ALPHAscreen SOP 20170721. Particulars: 10 µM. In general terms: Alpha assays give light when donor and acceptor beads are brought close together.
Another assay relates to Trypanosoma cruzi. Kind of assay: Trypanosoma cruzi phosphomannomutase and mannose-1-phosphate guanylyltransferase assay. The following applies: 10 µM. In kind it is functional.
In assay [4] the target is T2, Arginase-2, mitochondrial (Homo sapiens) (UniProt P78540).
T2 sequence (whole entry): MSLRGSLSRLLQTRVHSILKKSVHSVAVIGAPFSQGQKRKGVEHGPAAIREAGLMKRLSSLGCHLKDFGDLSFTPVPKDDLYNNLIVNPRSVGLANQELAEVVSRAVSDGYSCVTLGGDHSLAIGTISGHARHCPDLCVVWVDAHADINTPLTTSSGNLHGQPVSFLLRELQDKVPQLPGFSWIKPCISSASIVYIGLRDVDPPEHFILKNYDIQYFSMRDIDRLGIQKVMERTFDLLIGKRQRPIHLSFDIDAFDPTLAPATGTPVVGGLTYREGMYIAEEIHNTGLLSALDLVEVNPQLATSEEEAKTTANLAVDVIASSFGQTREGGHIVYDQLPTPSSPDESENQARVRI
The assay is described as follows: in vitro enzyme assay to detect the production of urea directly proportional to the activity of Arginase II. Further: in the data most compounds retested in dose-response had high values. Particulars: 33.3 µM. The format is functional.

Assay [5] deals with T3, Proteasome subunit beta (Trypanosoma cruzi) (UniProt O96673).
T3 sequence (whole entry): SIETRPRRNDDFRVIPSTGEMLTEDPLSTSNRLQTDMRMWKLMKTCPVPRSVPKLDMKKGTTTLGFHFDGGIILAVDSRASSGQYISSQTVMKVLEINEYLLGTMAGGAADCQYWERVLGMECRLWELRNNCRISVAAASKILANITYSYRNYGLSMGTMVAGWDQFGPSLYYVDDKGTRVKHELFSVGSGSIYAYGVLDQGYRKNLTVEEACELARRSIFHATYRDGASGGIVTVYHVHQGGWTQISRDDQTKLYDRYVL
Kind of assay: Trypanosoma cruzi proteasome chymotrypsin-like activity (TcProtChymo) assay. Further: in the data most compounds retested in dose-response had high values. In kind it is functional. The following applies: 9.37 µM.

For another assay, the species on record is Homo sapiens. Kind of assay: To identify inhibition of the IFN signalling (Jak-Stat) pathway via expression of an eGFP reporter gene under the control of an IFN-stimulated response element (ISRE) containing MxA promoter. The format is functional. The following applies: 30 µM.
Assay [6] concerns the target T4, Tyrosyl-tRNA synthetase, putative (Trypanosoma cruzi (strain CL Brener)) (UniProt Q4DSP6).
T4 sequence (whole entry): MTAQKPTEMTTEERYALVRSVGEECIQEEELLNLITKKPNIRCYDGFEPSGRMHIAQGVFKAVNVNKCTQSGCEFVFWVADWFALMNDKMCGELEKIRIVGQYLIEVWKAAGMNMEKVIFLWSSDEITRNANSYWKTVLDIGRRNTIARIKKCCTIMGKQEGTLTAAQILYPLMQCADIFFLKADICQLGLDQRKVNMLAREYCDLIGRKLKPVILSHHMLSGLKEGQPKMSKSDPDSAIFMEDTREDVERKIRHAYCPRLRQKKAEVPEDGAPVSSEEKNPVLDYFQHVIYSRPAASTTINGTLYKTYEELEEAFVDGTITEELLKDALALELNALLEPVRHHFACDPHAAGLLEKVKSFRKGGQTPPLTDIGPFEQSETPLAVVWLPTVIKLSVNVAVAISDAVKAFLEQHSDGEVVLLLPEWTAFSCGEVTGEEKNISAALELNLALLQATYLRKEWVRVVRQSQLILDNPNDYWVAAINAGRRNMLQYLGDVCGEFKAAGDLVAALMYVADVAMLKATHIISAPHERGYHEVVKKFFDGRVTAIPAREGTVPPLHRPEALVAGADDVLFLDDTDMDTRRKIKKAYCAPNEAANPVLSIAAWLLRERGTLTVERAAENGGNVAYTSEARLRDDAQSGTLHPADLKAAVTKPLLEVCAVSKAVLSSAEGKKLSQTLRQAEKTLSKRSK
Kind of assay: Trypanosoma cruzi tyrosyl tRNA synthetase (TcYRS) _High Tyrosine SOP. Further: in the data most compounds retested in dose-response had high values. In kind it is functional. The following applies: 30 µM.

Assay [7] has as its target T4, Tyrosyl-tRNA synthetase, putative (Trypanosoma cruzi (strain CL Brener)). The assay is described as follows: Trypanosoma cruzi tyrosyl tRNA synthetase (TcYRS) SOP. The format is functional. Particulars: 30 µM.
Assay [8] deals with Chromo domain-containing protein 1 (Saccharomyces cerevisiae (strain ATCC 204508 / S288c) (Baker's yeast)) (UniProt P32657). Kind of assay: ScCHD-1 Enzyme Inhibition Assay. Further: in the data most compounds retested in dose-response had high values. In kind it is functional. Particulars: 30 µM.

Each structure is given as a SMILES string. For part of these data: Entries with a potency or affinity are not part of this list.

Sialic acid-binding Ig-like lectin 9 (Homo sapiens), sequence (Q9Y336 whole entry): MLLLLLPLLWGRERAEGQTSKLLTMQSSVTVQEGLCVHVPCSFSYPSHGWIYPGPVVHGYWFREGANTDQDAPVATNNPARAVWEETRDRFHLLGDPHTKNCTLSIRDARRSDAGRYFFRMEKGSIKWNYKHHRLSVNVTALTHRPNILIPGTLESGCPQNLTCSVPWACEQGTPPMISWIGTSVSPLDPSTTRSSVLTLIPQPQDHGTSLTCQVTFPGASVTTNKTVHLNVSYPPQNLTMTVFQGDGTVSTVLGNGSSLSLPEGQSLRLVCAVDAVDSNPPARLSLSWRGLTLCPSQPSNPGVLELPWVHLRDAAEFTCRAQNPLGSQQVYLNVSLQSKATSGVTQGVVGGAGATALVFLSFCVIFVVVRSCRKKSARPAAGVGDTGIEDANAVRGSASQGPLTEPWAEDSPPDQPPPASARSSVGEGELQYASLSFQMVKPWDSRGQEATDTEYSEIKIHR
Protein translocase subunit SecA (Escherichia coli (strain K12)), sequence (P10408 whole entry): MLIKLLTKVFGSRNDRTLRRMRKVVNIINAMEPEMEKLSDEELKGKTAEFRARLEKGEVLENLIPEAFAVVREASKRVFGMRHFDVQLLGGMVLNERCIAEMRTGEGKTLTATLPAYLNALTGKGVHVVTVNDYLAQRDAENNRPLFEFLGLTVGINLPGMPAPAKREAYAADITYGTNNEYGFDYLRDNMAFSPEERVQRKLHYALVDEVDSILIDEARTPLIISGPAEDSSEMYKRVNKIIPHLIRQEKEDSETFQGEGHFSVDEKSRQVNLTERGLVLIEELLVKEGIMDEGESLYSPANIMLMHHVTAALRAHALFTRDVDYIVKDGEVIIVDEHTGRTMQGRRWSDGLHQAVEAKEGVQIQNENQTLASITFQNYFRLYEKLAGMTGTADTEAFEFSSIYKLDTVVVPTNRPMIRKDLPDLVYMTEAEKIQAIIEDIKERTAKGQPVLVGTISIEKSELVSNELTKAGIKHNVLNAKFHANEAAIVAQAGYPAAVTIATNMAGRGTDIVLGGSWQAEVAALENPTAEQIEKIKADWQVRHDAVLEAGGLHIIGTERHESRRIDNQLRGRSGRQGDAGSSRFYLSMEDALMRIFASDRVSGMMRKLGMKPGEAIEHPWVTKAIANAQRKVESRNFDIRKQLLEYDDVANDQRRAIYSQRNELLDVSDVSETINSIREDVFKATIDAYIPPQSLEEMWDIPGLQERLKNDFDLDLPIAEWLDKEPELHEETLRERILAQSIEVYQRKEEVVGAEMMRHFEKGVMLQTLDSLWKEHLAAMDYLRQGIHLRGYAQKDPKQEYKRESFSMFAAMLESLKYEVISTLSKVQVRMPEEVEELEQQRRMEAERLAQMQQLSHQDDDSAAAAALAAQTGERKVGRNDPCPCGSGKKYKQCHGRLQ
Chromo domain-containing protein 1 (Saccharomyces cerevisiae (strain ATCC 204508 / S288c) (Baker's yeast)), sequence (P32657 whole entry, the tested form may be a part): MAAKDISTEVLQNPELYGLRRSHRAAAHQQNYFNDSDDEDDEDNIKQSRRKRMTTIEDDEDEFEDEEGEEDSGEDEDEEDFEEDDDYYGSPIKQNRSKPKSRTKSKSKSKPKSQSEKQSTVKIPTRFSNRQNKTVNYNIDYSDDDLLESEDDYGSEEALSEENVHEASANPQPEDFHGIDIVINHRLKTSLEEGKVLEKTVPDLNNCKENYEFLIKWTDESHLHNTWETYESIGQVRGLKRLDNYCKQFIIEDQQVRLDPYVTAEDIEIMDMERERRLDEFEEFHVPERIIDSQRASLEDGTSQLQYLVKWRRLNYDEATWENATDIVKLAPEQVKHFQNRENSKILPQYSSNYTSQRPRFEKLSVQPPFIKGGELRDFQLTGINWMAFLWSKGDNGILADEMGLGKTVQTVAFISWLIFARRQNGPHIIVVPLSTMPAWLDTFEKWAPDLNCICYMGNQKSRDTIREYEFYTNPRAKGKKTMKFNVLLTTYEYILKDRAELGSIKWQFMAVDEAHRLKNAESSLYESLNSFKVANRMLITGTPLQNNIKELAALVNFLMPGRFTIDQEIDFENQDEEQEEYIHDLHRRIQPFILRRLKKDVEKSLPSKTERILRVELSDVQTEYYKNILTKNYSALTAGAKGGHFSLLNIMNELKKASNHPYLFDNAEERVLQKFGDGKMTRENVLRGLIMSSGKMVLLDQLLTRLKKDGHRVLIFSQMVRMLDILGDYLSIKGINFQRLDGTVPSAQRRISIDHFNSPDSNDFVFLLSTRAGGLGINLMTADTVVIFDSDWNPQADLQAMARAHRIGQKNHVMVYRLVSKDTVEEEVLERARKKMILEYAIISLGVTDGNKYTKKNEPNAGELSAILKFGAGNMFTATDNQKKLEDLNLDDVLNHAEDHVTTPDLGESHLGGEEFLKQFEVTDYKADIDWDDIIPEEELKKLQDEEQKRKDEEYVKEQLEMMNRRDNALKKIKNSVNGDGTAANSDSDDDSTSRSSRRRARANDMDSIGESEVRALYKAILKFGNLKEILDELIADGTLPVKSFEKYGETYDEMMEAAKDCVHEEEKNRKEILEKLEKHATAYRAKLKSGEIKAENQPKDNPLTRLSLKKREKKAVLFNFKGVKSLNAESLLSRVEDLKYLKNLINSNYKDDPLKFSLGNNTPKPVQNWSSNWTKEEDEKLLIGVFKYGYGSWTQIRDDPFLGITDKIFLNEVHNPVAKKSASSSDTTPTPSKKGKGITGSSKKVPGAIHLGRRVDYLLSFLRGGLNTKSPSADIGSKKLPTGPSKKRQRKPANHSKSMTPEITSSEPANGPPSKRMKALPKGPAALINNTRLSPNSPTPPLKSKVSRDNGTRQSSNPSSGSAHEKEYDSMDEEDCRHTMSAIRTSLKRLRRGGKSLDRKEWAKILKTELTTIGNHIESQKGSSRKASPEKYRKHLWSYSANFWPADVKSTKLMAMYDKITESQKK

As to `O=C(C1CCOCC1)N1CC[C@H]2C[C@@H](c3ccncn3)O[C@@H]2C1`, the Percent Effect in [1] is -7.3%; in [2], 3.9%; in assay [3], 2.39%; with Trypanosoma cruzi, 5.55%; in assay [4] it was -6.48%; in assay [5] it was 13.7%. For the same compound, the Percent Effect in the assay filed under Homo sapiens is -13.3%; in assay [6] it was 3.68%; in [7], 15.4%; in assay [8] it was 25.1%.

As for `O=C(Nc1ccccc1)N1CCn2nnc(COc3cccnc3)c2C1`, the Percent Effect was -6.28% in [1]; 6.49% in assay [2]; -0.598% in [3]; -0.487% in the assay on Trypanosoma cruzi; 4.86% in assay [4]; 5.56% in [5]. In addition, the Percent Effect is -5.86% in the assay listed under Homo sapiens, 8.95% in [6], 15.4% in [7] and 5.54% in assay [8].

Regarding `O=C(c1ccc(C(F)(F)F)nc1)N1CCCC(n2cncn2)C1` (stereo not given), the Percent Effect in assay [1] was 1.26%; in [2], -5.13%; in assay [3], -2.26%; in the assay with Trypanosoma cruzi, 5.92%; in assay [4], 5.33%; in assay [5], 3.33%. The Percent Effect was -13.8% in the assay listed under Homo sapiens, -3.35% in [6], 1.21% in assay [7] and -3.39% in assay [8].

For the compound `Cc1ccccc1OCCC(=O)N1CCCC(n2cncn2)C1` (stereo not given), the Percent Effect in assay [1] is -5.79%; in assay [2], 5.13%; in assay [3] it was 4.87%; in the assay on Trypanosoma cruzi, 0.657%; in [4], 5.33%; in assay [5], 4.52%. Further, the Percent Effect in the assay listed under Homo sapiens is 0.995%; in [6] it was 1.44%; in assay [7], 10.8%; in assay [8], -3.4%.

On to `CC(Nc1cccc(CN2CCOC2=O)c1)C(=O)N1CCNC1=O` (stereo not given), for which the Percent Effect in assay [1] was -10.4%; in assay [2], 7.69%; in [3], 2.33%; in the assay with Trypanosoma cruzi it was -5.16%; in assay [4], -2.46%; in assay [5], 2.3%. Moreover, the Percent Effect in the assay filed under Homo sapiens was 28.2%; in assay [6], 2.39%; in [7] it was 8.43%; in [8], -2.72%.

For `Cn1cnc2c1CCN(CCCc1ccccc1)C2`, the Percent Effect in assay [1] is -5.94%; in assay [2], 2.67%; in assay [3] it was 4.07%; in the assay on Trypanosoma cruzi, 5.62%; in assay [4], -3.55%; in [5], 4.16%. Further, the Percent Effect in the assay filed under Homo sapiens is 23.4%; in assay [6], 7.89%; in assay [7] it was 12.8%; in assay [8], -10.6%.

Turning to `CNC(=O)C1(c2cnccn2)CCCN1C(=O)c1ccccc1OC` (stereo not given), the Percent Effect is 0.772% in assay [1]; 14.7% in assay [2]; -7.91% in [3]; -1.77% in the assay on Trypanosoma cruzi; -3.98% in assay [4]; 9.36% in assay [5]. Further, the Percent Effect in the assay listed under Homo sapiens is 17.4%; in assay [6], -2.12%; in assay [7] it was 5%; in [8], -18.1%.

On to `Cc1ncccc1NC(=O)C1=NOC2(CCN(Cc3nccs3)C2)C1` (stereo not given), for which the Percent Effect in [1] was -7.98%; in assay [2], -14.3%; in [3], 2.46%; in the assay with Trypanosoma cruzi, -0.682%; in assay [4] it was 4.45%; in assay [5], 17.7%. Further, the Percent Effect in the assay filed under Homo sapiens is -6.55%; in assay [6] it was 6.84%; in assay [7] it was 15.4%; in assay [8], 5.53%.

With `CCOc1ccc(CN2CCN(C(=O)c3ccc(C)n3C)CC2)cc1`, the Percent Effect was -2.75% in assay [1]; 5.33% in assay [2]; 3.18% in assay [3]; 1.41% in the assay with Trypanosoma cruzi; -4.43% in assay [4]; 12.1% in assay [5]. In addition, the Percent Effect in the assay filed under Homo sapiens was 8.63%; in assay [6] it was 6.84%; in assay [7] it was 15.4%; in assay [8] it was -10.5%.

Regarding `CN(C)C[C@H]1OC[C@@H]2CCN(S(=O)(=O)c3cccs3)C[C@@H]21`, the Percent Effect in [1] was -10.2%; in assay [2], 1.3%; in assay [3], 12.5%; with Trypanosoma cruzi it was -2.43%; in [4], -2.43%; in assay [5], 2.56%. For the same compound, the Percent Effect in the assay listed under Homo sapiens is 0.627%; in assay [6] it was -0.526%; in assay [7], -2.56%; in assay [8], 19.4%.

Regarding `COc1cccc(-n2nnc(C(=O)N3CCCC3)c2C)c1`, the Percent Effect is -0.683% in [1]; 10.3% in assay [2]; -7.88% in assay [3]; 2.72% in the assay on Trypanosoma cruzi; 4.92% in assay [4]; 7.25% in assay [5]. In addition, the Percent Effect in the assay filed under Homo sapiens was 6.63%; in assay [6] it was 7.18%; in [7] it was 13.2%; in assay [8], -3.38%.

Regarding `CCc1c(C)nn(CCNC(=O)C2CCCN(C(=O)N(C)C)C2)c1C` (stereo not given), the Percent Effect in assay [1] is -6.94%; in [2], 5.41%; in assay [3], 6.18%; with Trypanosoma cruzi, 2.04%; in [4], 6.64%; in assay [5] it was 7.36%. For the same compound, the Percent Effect in the assay listed under Homo sapiens came to 10.5%; in [6] it was 5.85%; in assay [7], 14.6%; in assay [8], 41.1%.
